# Measurements published in PubChem BioAssay (EPA / NIEHS).
# Records with an inconclusive call do not appear. Calls of active or inactive are those of the source. The calls were made as follows, unless noted: active = hit-call score of the fitted dose curve at least 0.9, where 1 is the maximum; inactive = score below 0.9.
# How the values were obtained:
# [1] = CCTE_Simmons_MITO_basal_resp_rate: CCTE's HepG2 Seahorse XF Respirometric Screening Assay at Basal Respiratory State, Simmons Lab (AID 2284001); settings: actives raise or lower the signal
# In short: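 HepG2 respirometry; 7-pt titration 125 nM–100 uM final; kinetic OCR at 6 min intervals for 72 min; n=3 biological, technical singles; DMSO baseline, gain or loss fit; fenpyroximate (decrease) and 2,4-DNP (increase) controls.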
# [2] = CCTE_Simmons_MITO_inhib_resp_rate: CCTE's HepG2 Seahorse XF Respirometric Screening Assay at Inhibited Respiratory State [full ETC block], Simmons Lab (AID 2284006); settings: actives raise or lower the signal
# In short: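 HepG2 oxygen consumption was measured by Seahorse XF after compound, FCCP, then rotenone/antimycin A injections. Seven concentrations from 125 nM to 100 uM (final) were tested, with 6-min kinetic reads over 72 minutes. Inhibited-state OCR was fitted bidirectionally against DMSO.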
# [3] = CCTE_Simmons_MITO_viability: CellTiter-Glo Viability Assessment for CCTE's HepG2 Seahorse XF Respirometric Screening Assay [post-hoc], Simmons Lab (AID 2284007; active = hit-call score of the fitted dose curve at least 0.9, where 1 is the maximum;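 as to AC50: cells exposed to chemical for 90 min before the ATP read; actives lower ATP signal relative to DMSO baseline meaning reduced viability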)
# In short: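 HepG2 cells exposed 90 min to 7 concentrations from 125 nM to 100 uM final, then ATP measured by luciferase luminescence. Three biological replicates per concentration; DMSO vehicle; dichlone control at 10 nM–100 uM.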
# [4] = CCTE_Shafer_MEA_acute_spike_number: CCTE's Neural Acute Assay for Total Number of Spikes, Shafer Lab (AID 2284008);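 as to AC50: curve fitted for decrease in spike count so AC50 reflects inhibitors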
# In short: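 Rat primary cortical neurons on 48-well MEA plates, DIV 13 or 15, at 37 C. 40 min baseline then 40 min with compound (0.03-40 uM); spikes detected at 8x rms noise, expressed as percent change from baseline.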
# [5] = CCTE_Shafer_MEA_acute_firing_rate_mean: CCTE's Neural Acute Assay for Mean Firing Rate, Shafer Lab (AID 2284009);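 also: analyzed for loss of signal so actives lower firing rate relative to DMSO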
# In short: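 Percent change in well-mean firing rate was derived from extracellular spikes detected at 8x rms noise (300-5000 Hz band-pass) before and after a 40-min compound exposure. Cultures were primary rat cortical neurons, tested at 0.03-40 uM.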
# [6] = CCTE_Harrill_HTTr_Viability_MCF7: CCTE's 6-hour Cell Viability Assessment for the High-Throughput Transcriptomics (HTTr) Platform, in MCF-7 cells cultured in DMEM + 10% fetal bovine serum, Harrill Lab (AID 2284010)
# In short: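 MCF-7 cells in DMEM + 10% FBS, 384-well, exposed 6 h to an eight-point dilution series. Membrane integrity scored by high-content imaging of propidium iodide exclusion; bidirectional fit versus DMSO.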
# [7] = CCTE_Harrill_HTTr_Apoptosis_MCF7: CCTE's 6-hour Apoptosis Assessment for the High-Throughput Transcriptomics (HTTr) Platform, in MCF-7 cells cultured in DMEM + 10% fetal bovine serum, Harrill Lab (AID 2284011)
# In short: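 MCF-7 cells in DMEM + 10% FBS exposed 6 h to chemicals over an eight-point dilution series. Caspase-3/7 activation imaged by high-content CellEvent Green staining; fitted bidirectionally versus DMSO.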
# [8] = biological target: Nucleoli Translocation, AR (gene 367) (UniProt P10275); assay: UPITT_HCI_U2OS_AR_TIF2_Nucleoli_Antagonist: University of Pittsburgh U2OS Androgen Receptor-Transcriptional Intermediary Factor 2 (AR-TIF2) Antagonism High Content Imaging Assay for Nucleoli Translocation (AID 2283997; active = hit-call score of the fitted dose curve at least 0.9, where 1 is the maximum)
# Chain of Nucleoli Translocation, AR (gene 367) (P10275 whole entry, looked up): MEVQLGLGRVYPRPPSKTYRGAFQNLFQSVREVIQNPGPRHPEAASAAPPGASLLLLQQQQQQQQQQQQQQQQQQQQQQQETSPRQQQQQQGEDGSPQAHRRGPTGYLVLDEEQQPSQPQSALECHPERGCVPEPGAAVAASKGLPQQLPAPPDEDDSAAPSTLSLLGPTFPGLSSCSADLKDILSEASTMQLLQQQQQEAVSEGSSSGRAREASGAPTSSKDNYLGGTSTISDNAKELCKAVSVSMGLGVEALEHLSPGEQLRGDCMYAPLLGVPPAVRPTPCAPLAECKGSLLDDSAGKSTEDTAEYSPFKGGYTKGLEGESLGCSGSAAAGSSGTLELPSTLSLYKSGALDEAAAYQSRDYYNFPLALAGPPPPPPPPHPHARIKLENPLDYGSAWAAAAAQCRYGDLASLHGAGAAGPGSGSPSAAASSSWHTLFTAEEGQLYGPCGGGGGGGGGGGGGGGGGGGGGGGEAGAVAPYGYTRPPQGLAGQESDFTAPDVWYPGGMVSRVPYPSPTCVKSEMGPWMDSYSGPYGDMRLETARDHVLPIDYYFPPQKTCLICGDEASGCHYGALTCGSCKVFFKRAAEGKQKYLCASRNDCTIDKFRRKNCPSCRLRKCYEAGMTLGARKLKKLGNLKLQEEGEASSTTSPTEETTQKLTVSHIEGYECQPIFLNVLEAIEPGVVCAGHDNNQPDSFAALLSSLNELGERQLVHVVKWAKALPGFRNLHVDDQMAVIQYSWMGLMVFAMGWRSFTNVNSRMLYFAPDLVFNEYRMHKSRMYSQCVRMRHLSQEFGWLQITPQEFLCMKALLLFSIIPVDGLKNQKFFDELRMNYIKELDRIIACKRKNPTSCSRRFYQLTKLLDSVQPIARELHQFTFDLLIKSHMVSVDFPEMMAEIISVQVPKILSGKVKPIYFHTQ
# In short: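 Measured quantity was AR-RFP fluorescence localized to nucleoli in engineered U2OS cells also bearing TIF2-GFP, acquired on automated high-content imagers. Primary testing used 20 uM compound; actives were confirmed in triplicate wells.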
# [9] = biological target: Nucleoli Translocation, AR (gene 367) (UniProt P10275); assay: UPITT_HCI_U2OS_AR_TIF2_Nucleoli_Agonist: University of Pittsburgh U2OS Androgen Receptor-Transcriptional Intermediary Factor 2 (AR-TIF2) Agonism High Content Imaging Assay for Nucleoli Translocation (AID 2283998; active = hit-call score of the fitted dose curve at least 0.9, where 1 is the maximum)
# In short: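 U2OS cells expressing RFP-tagged human AR and GFP-tagged TIF2; red fluorescence in nucleoli quantified by high-content imaging. Primary screen at 20 uM final (0.2% DMSO); concentration-response 0.195–50 uM (0.5% DMSO), fitted upward versus DMSO.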
# [10] = biological target: Ratio of Nucleoli Translocation and Cytoplasm, AR (gene 367) (UniProt P10275); assay: UPITT_HCI_U2OS_AR_TIF2_Nucleoli_Cytoplasm_Ratio_Agonist: University of Pittsburgh U2OS Androgen Receptor-Transcriptional Intermediary Factor 2 (AR-TIF2) Agonism High Content Imaging Assay for Ratio of Nucleoli Translocation and Cytoplasm (AID 2284000; active = hit-call score of the fitted dose curve at least 0.9, where 1 is the maximum;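 also: hits raise the red nucleolar to cytoplasm ratio above vehicle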)
# Chain of Ratio of Nucleoli Translocation and Cytoplasm, AR (gene 367) (P10275 whole entry, looked up): as above
# In short: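 Read-out first: nucleolar-to-cytoplasm ratio of red (AR-RFP) signal, quantified by high-content imaging in U2OS cells co-expressing TIF2-GFP. Activity is scored as signal increase over DMSO. Single-point screening used 20 uM final (0.2% DMSO).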
# [11] = TOX21_TR_RXR_BLA_Antagonist_Followup_viability: Viability Assessment in the Tox21 Thyroid Hormone Receptor beta Retinoid X Receptor alpha (RXRa) Antagonism Beta-lactamase (BLA) Follow-Up Assay (AID 2283979; active = hit-call score of the fitted dose curve at least 0.9, where 1 is the maximum)
# In short: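 Follow-up compounds (11 concentrations, triplicate) were incubated 16 h at 37C/5% CO2 with HEK293T RXRa-bla cells seeded at 2,500/well in charcoal-stripped-serum medium. ATP content by CellTiter-Glo luminescence gave viability; curves fitted in both directions against DMSO.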
smiles,measurement,setting,value
OC12N=C(c3ccccc3)SC1Cc1cc(Cl)ccc12 (stereo unspecified),outcome,[1],inactive
same,outcome,[2],inactive
same,outcome,[3],inactive
same,AC50,[4],6.83 µM (active)
same,AC50,[5],6.86 µM (active)
same,outcome,[6],inactive
same,outcome,[7],inactive
O=C(O)Cn1c(=O)n(Cc2ccc(Br)cc2F)c(=O)c2ccc(Cl)cc21,outcome,[8],inactive
same,outcome,[9],inactive
same,outcome,[10],inactive
same,outcome,[6],inactive
same,outcome,[7],inactive
CC(=O)N1CCN(c2ccc(OC[C@H]3CO[C@](Cn4ccnc4)(c4ccc(Cl)cc4Cl)O3)cc2)CC1,AC50,[1],8.55 µM (active)
same,AC50,[2],9.46 µM (active)
same,outcome,[3],inactive
same,outcome,[4],inactive
same,outcome,[5],inactive
same,outcome,[6],inactive
same,outcome,[7],inactive
O=c1c(-c2ccc(O)cc2)coc2cc(O)cc(O)c12,outcome,[8],inactive
same,outcome,[9],inactive
same,outcome,[10],inactive
same,outcome,[6],inactive
same,outcome,[7],inactive
O=C(O)Cc1cc(I)c(Oc2ccc(O)c(I)c2)c(I)c1,AC50,[1],27 µM (active)
same,outcome,[2],inactive
same,outcome,[3],inactive
same,outcome,[6],inactive
same,outcome,[7],inactive
COc1cc(C(=O)NC2CCN(C)CC2)ccc1Nc1ncc2c(n1)N(C1CCCC1)CC(F)(F)C(=O)N2C,AC50,[11],26 µM (active)
same,outcome,[8],inactive
same,AC50,[9],46.5 µM (active)
same,outcome,[10],inactive
same,AC50,[4],7.05 µM (active)
same,AC50,[5],7.05 µM (active)
same,outcome,[6],inactive
same,outcome,[7],inactive
COCC(C)OCC(C)OCC(C)O (stereo unspecified),outcome,[8],inactive
same,outcome,[9],inactive
same,outcome,[10],inactive
same,outcome,[6],inactive
same,outcome,[7],inactive
CCCCCCCCN(C)CCCCCCCC,outcome,[8],inactive
same,outcome,[10],inactive
same,outcome,[6],inactive
same,outcome,[7],inactive
CCCC(=O)OCCC(C)C,outcome,[8],inactive
same,outcome,[9],inactive
same,outcome,[10],inactive
same,outcome,[6],inactive
same,outcome,[7],inactive
NCc1cccc(C2CCN(C(=O)c3ccc(C#Cc4ccccc4F)o3)CC2)c1,AC50,[8],72.7 µM (active)
same,outcome,[9],inactive
same,AC50,[10],50 µM (active)
same,AC50,[1],37.2 µM (active)
same,outcome,[2],inactive
same,outcome,[3],inactive
same,AC50,[4],9.02 µM (active)
same,AC50,[5],9.02 µM (active)
same,AC50,[6],50 µM (active)
same,AC50,[7],61.4 µM (active)
CN(C)c1ccc(C(=C2C=CC(=[N+](C)C)C=C2)c2ccc(N(C)C)cc2)cc1,AC50,[8],0.262 µM (active)
same,AC50,[9],14.6 µM (active)
same,outcome,[10],inactive
same,AC50,[1],50 µM (active)
same,AC50,[2],61.6 µM (active)
same,AC50,[3],21.4 µM (active)
same,AC50,[4],0.416 µM (active)
same,AC50,[5],0.406 µM (active)
same,AC50,[6],14.4 µM (active)
same,outcome,[7],inactive
Cc1ccc(C(C)C)cc1,outcome,[8],inactive
same,outcome,[9],inactive
same,outcome,[10],inactive
same,outcome,[6],inactive
same,outcome,[7],inactive
NC(=O)c1nc(-c2cccc(-c3cc(F)ccc3OCC(F)(F)C(F)(F)F)c2)n[nH]1,outcome,[8],inactive
same,AC50,[9],13.2 µM (active)
same,AC50,[10],12.7 µM (active)
same,AC50,[1],6.26 µM (active)
same,outcome,[2],inactive
same,outcome,[3],inactive
same,AC50,[4],0.648 µM (active)
same,AC50,[5],0.649 µM (active)
same,outcome,[6],inactive
same,outcome,[7],inactive
CCN(Cc1cccnc1)C(=O)c1cccc(Cl)c1[C@]1(C)C(=O)N(Cc2ccc(OC)cc2OC)c2ccc(Cl)cc21,outcome,[8],inactive
same,outcome,[9],inactive
same,outcome,[10],inactive
same,AC50,[1],2.36 µM (active)
same,outcome,[2],inactive
same,outcome,[3],inactive
same,outcome,[6],inactive
same,outcome,[7],inactive
O=C(Nc1ccc(Cl)cc1)Nc1ccc(Cl)c(Cl)c1,AC50,[8],5.24 µM (active)
same,outcome,[10],inactive
same,outcome,[6],inactive
same,outcome,[7],inactive
Cc1c2ccccc2c(C)c2c1ccc1ccccc12,AC50,[8],50 µM (active)
same,outcome,[9],inactive
same,outcome,[10],inactive
same,AC50,[1],17.1 µM (active)
same,outcome,[2],inactive
same,AC50,[3],19.4 µM (active)
same,AC50,[4],20 µM (active)
same,AC50,[5],20 µM (active)
same,outcome,[6],inactive
same,outcome,[7],inactive
CCCCOC(=O)c1ccc(O)cc1,outcome,[8],inactive
same,outcome,[9],inactive
same,outcome,[10],inactive
same,AC50,[1],23.7 µM (active)
same,outcome,[2],inactive
same,outcome,[3],inactive
same,outcome,[4],inactive
same,outcome,[5],inactive
same,outcome,[6],inactive
same,outcome,[7],inactive
CN(C)C(=O)C1(N2CCCCC2)CCN(CC[C@@]2(c3ccc(Cl)c(Cl)c3)CN(C(=O)c3ccccc3)CCO2)CC1,outcome,[1],inactive
same,outcome,[2],inactive
same,AC50,[4],3.26 µM (active)
same,AC50,[5],3.28 µM (active)
same,outcome,[6],inactive
same,outcome,[7],inactive
O=C(O)c1ccccc1C(=O)OCc1ccccc1,outcome,[8],inactive
same,outcome,[10],inactive
same,outcome,[6],inactive
same,outcome,[7],inactive
Cc1occc1C(=O)Nc1ccc(C(=O)N2CCC(F)(F)/C(=C\C(=O)N3CCC(N4CCCCC4)CC3)c3ccccc32)cc1,outcome,[8],inactive
same,outcome,[9],inactive
same,outcome,[10],inactive
same,outcome,[6],inactive
same,outcome,[7],inactive
Cc1cc2c(cc1C(F)(F)F)N(C(=O)Nc1ccc(Oc3cccnc3C)nc1)CC2,outcome,[1],inactive
same,outcome,[2],inactive
same,outcome,[3],inactive
same,outcome,[4],inactive
same,outcome,[5],inactive
same,outcome,[6],inactive
same,outcome,[7],inactive
O=C1c2ccccc2C(=O)N1CCc1noc(-c2ccc(CN3CCCCCC3)s2)n1,AC50,[1],57.5 µM (active)
same,outcome,[2],inactive
same,outcome,[3],inactive
same,outcome,[6],inactive
same,outcome,[7],inactive
CN(C[C@@H](CC[N+]12CCC(C3CCCCC3)(CC1)CC2)c1ccc(Cl)c(Cl)c1)C(=O)c1cc(C(F)(F)F)cc(C(F)(F)F)c1,AC50,[8],50 µM (active)
same,AC50,[10],50 µM (active)
same,AC50,[4],0.273 µM (active)
same,AC50,[5],0.273 µM (active)
same,AC50,[6],78.6 µM (active)
same,AC50,[7],42.5 µM (active)
